Some test systems named below: NCI-H23 lung; NCI-H226 lung; NCI-H322M lung; NCI-H460 lung; NCI-H522 lung; A549/ATCC NSCLC; 786-0 renal; DU-145 prostate; K-562 leukemia; MALME-3M melanoma; MDA-MB-231 breast; RXF 393 renal; SF-268 CNS; SF-295 CNS; SF-539 CNS; UACC-257 melanoma; M14 melanoma; HCT-15 colon; COLO 205 colon.
Holding throughout (test): NCI-60 one-dose screen, 48 h (100 = growth as untreated, 0 = no growth, -100 = all killed)
Conditions in all cases: 10 µM unless noted

Each structure is given as a SMILES string. About 83,000 compounds went through this panel and 20% of them were active in at least one assay; those are over-represented in the sample as a whole.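 Note: values are percent growth. 100 is the growth of untreated cells, values between 100 and 0 indicate rising inhibition; between -100 and 0 indicates cell death.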 Values without a mark were called inactive. The source made the active and inactive calls. How the source made its calls: active means growth percent below 10; inactive means the rest.

As to `O=C(CSc1nc2c(n1Nc1ccccc1)-c1ccccc1SC2)Nc1nc(-c2ccc(Cl)cc2)cs1`, the growth was 53% in the assay with NCI-H23 lung; 92% in the assay with NCI-H226 lung; 91.1% in the assay on NCI-H322M lung; 77% in the assay with NCI-H460 lung; 65.2% in the assay with NCI-H522 lung; 25.7% in the assay with A549/ATCC NSCLC. Besides, the growth in the assay with 786-0 renal was 71.5%; in the assay on DU-145 prostate it was 73.5%; in the assay with K-562 leukemia it was 78%; in the assay with MALME-3M melanoma, 64.2%; in the assay with MDA-MB-231 breast, 75.1%; with RXF 393 renal, 98.8%. The growth with SF-268 CNS was 47.2%; with SF-295 CNS, 45.3%; with SF-539 CNS, 70.2%; in the assay with UACC-257 melanoma, 89.5%; with M14 melanoma, 59.9%; in the assay on HCT-15 colon it was 77.4%.
In the case of `Cc1cc(C)n2nc(SCC(=O)Nc3sc4c(c3C(N)=O)CCC4)nc2n1`, the growth is 101% with NCI-H23 lung; 87.1% in the assay with NCI-H226 lung; 99.7% in the assay on NCI-H322M lung; 116% in the assay on NCI-H460 lung; 94% with NCI-H522 lung; 146% in the assay with A549/ATCC NSCLC. Besides, the growth was 96.4% with 786-0 renal; 118% in the assay with COLO 205 colon; 101% with DU-145 prostate; 119% in the assay on K-562 leukemia; 106% in the assay on MALME-3M melanoma; 99.2% with MDA-MB-231 breast. The growth in the assay on RXF 393 renal was 117%; in the assay with SF-268 CNS, 113%; in the assay on SF-295 CNS, 101%; with SF-539 CNS, 90.8%; in the assay on M14 melanoma, 102%; in the assay on HCT-15 colon, 108%.
As to `COc1ccc2[nH]cc(/C=C3/C(=O)Nc4ccc(Cl)cc43)c2c1`, the growth is 37.8% in the assay with NCI-H23 lung; 60.1% in the assay with NCI-H226 lung; 57.1% in the assay with NCI-H322M lung; 46.1% with NCI-H460 lung; -7.27% (active) in the assay on NCI-H522 lung; 56.6% in the assay with A549/ATCC NSCLC. Moreover, the growth in the assay on 786-0 renal is 43.2%; with COLO 205 colon, 63.8%; with DU-145 prostate, 47.6%; in the assay with K-562 leukemia, 27.4%; in the assay with MALME-3M melanoma it was 31.5%; in the assay with MDA-MB-231 breast it was 28.2%. Moreover, the growth is 21.3% with RXF 393 renal; 53.1% in the assay on SF-295 CNS; 67.8% in the assay with SF-539 CNS; 68.5% with UACC-257 melanoma; 37.2% with M14 melanoma; 30.4% with HCT-15 colon.
With `COc1ccc(OC)c2c1[nH]c(=O)c1c3ccccc3cn21`, the growth in the assay on NCI-H23 lung is -25.8% (active); in the assay with NCI-H226 lung, 48.4%; in the assay on NCI-H322M lung it was -70.7% (active); in the assay on NCI-H460 lung, -61.2% (active); in the assay on NCI-H522 lung, -50.4% (active); in the assay with A549/ATCC NSCLC it was -73.2% (active). For the same compound, the growth in the assay with 786-0 renal was -86.3% (active); with COLO 205 colon, -91.1% (active); in the assay with DU-145 prostate it was -65% (active); in the assay on K-562 leukemia, 11.2%; with MALME-3M melanoma it was -89.4% (active); in the assay with MDA-MB-231 breast, -89.2% (active). Also, the growth is -79.9% (active) in the assay on RXF 393 renal; -64.9% (active) in the assay with SF-268 CNS; -76.7% (active) with SF-295 CNS; -98.5% (active) in the assay on SF-539 CNS; -75.5% (active) in the assay with UACC-257 melanoma; -54.3% (active) in the assay on M14 melanoma. The growth with HCT-15 colon is -46.5% (active).
Turning to `COc1ccc(-c2nc3sccn3c2-c2ccnc(S(C)(=O)=O)n2)cc1`, the growth in the assay with NCI-H23 lung was 100%; in the assay with NCI-H226 lung, 90.4%; in the assay on NCI-H322M lung it was 55.4%; in the assay on NCI-H460 lung, 88.9%; with NCI-H522 lung, 26.7%; with A549/ATCC NSCLC, 105%. Moreover, the growth was 99.1% in the assay with 786-0 renal; 84.2% with COLO 205 colon; 56.7% in the assay on DU-145 prostate; 75.1% in the assay on MALME-3M melanoma; 84.3% with MDA-MB-231 breast; 97.5% with RXF 393 renal. Moreover, the growth in the assay on SF-268 CNS is 95%; in the assay on SF-295 CNS it was 74.9%; with SF-539 CNS, 109%; with UACC-257 melanoma, 111%; in the assay with M14 melanoma it was 102%; in the assay on HCT-15 colon it was 84.3%.
For `Cc1cc([N+](=O)[O-])c(C)cc1C(=O)O`, the growth was 104% in the assay with NCI-H23 lung; 99.8% in the assay on NCI-H226 lung; 92.7% in the assay with NCI-H322M lung; 111% in the assay with NCI-H460 lung; 96.1% in the assay on NCI-H522 lung; 108% with A549/ATCC NSCLC. Also, the growth with 786-0 renal is 97%; in the assay with COLO 205 colon, 108%; in the assay with DU-145 prostate, 109%; with MALME-3M melanoma it was 102%; in the assay on MDA-MB-231 breast it was 110%; in the assay on RXF 393 renal it was 112%. Further, the growth is 99.8% in the assay with SF-268 CNS; 96.9% in the assay with SF-295 CNS; 98.5% in the assay with SF-539 CNS; 105% in the assay on UACC-257 melanoma; 100% in the assay with M14 melanoma; 97.3% with HCT-15 colon.
In the case of `O=C1NCC(Nc2ccc(Br)cc2Cl)C(=O)N1` (stereo not drawn), the growth in the assay with NCI-H23 lung is 100%; in the assay on NCI-H226 lung it was 109%; in the assay on NCI-H322M lung it was 126%; with NCI-H460 lung, 112%; in the assay on NCI-H522 lung, 93%; in the assay with A549/ATCC NSCLC, 122%. The growth in the assay on 786-0 renal is 103%; in the assay on COLO 205 colon it was 98%; in the assay with DU-145 prostate, 119%; with K-562 leukemia, 95.5%; in the assay with MDA-MB-231 breast, 104%; in the assay with RXF 393 renal it was 112%. The growth is 105% in the assay with SF-268 CNS; 118% in the assay on SF-295 CNS; 98.9% in the assay with SF-539 CNS; 160% with UACC-257 melanoma; 93.8% in the assay on M14 melanoma; 107% with HCT-15 colon.
Regarding `NC(=O)NN=C(C1CC1)C1CC1`, the growth was 93.8% in the assay on NCI-H23 lung; 109% in the assay on NCI-H226 lung; 110% in the assay with NCI-H322M lung; 106% with NCI-H460 lung; 103% with A549/ATCC NSCLC; 107% in the assay on 786-0 renal. Moreover, the growth with COLO 205 colon is 105%; in the assay on DU-145 prostate it was 116%; with K-562 leukemia it was 94.8%; with MALME-3M melanoma, 143%; in the assay on MDA-MB-231 breast it was 118%; with RXF 393 renal, 138%. In addition, the growth in the assay with SF-268 CNS was 102%; with SF-295 CNS it was 106%; with SF-539 CNS, 90.2%; in the assay on UACC-257 melanoma, 101%; with M14 melanoma it was 106%; with HCT-15 colon it was 98%.
In the case of `CC(=O)NC1(C(=O)O)CCCC1`, the growth in the assay with NCI-H23 lung was 133%; in the assay on NCI-H226 lung, 113%; in the assay with NCI-H322M lung, 130%; in the assay with NCI-H460 lung it was 109%; in the assay on NCI-H522 lung, 103%; in the assay with A549/ATCC NSCLC it was 126%. The growth with 786-0 renal was 110%; with COLO 205 colon it was 125%; with DU-145 prostate, 126%; in the assay on K-562 leukemia, 96.6%; in the assay with MALME-3M melanoma it was 135%; in the assay with MDA-MB-231 breast it was 119%. Also, the growth in the assay with SF-268 CNS was 111%; with SF-295 CNS, 110%; in the assay with SF-539 CNS it was 104%; with UACC-257 melanoma it was 100%; in the assay with M14 melanoma, 110%; in the assay with HCT-15 colon, 112%.

For the origin of these results see PubChem BioAssay (NCI).
